According to the supplement of paper PMC6555819:

Experiments:
Assay in all cases: PBM binding z-score (relative to random genomic background probes); higher = stronger binding; sequences stand for … in GC…GCGATTGACAGCGTAGAATGAAGG
[1] = test system: PPARg:RXRa DBDmut IVT, anti-RXR (DBD mutation: RXRa K156A/R161A, NR concentration 270 nM, RXRa partner concentration 90 nM)
Method in brief: (§1)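 Binding z-scores take random background probes as their reference. They come from custom Agilent 4×180K protein-binding microarrays incubated 1 h with ligand-free nuclear receptor dimers, with antibodies against each partner (one per run) detecting binding. Scanned fluorescence was regression-normalized.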

[2] = test system: PPARg:RXRa IVT, anti-PPARg (NR concentration 270 nM, RXRa partner concentration 90 nM)
Method in brief: as §1

[3] = test system: PPARg DBDmut:RXRa IVT, anti-PPARg (DBD mutation: PPARg1 K132A/R137A, NR concentration 270 nM, RXRa partner concentration 90 nM)
Method in brief: as §1

[4] = test system: PPARg DBDmut IVT, anti-PPARg (DBD mutation: PPARg1 K132A/R137A, NR concentration 270 nM)
Method in brief: as §1

[5] = test system: PPARg homodimer (NR concentration 180 nM)
Method in brief: as §1

[6] = test system: PXR:RXRa (NR concentration 270 nM, RXRa partner concentration 90 nM)
Method in brief: as §1

[7] = test system: PXR homodimer (NR concentration 270 nM)
Method in brief: as §1

[8] = test system: RARa:RXR (NR concentration 270 nM, RXRa partner concentration 90 nM)
Method in brief: as §1

[9] = test system: RARa homodimer (NR concentration 270 nM)
Method in brief: as §1

[10] = test system: RARb:RXRa (NR concentration 270 nM, RXRa partner concentration 90 nM)
Method in brief: as §1

[11] = test system: RARb homodimer (NR concentration 270 nM)
Method in brief: as §1

[12] = test system: RARg:RXRa (NR concentration 270 nM, RXRa partner concentration 90 nM)
Method in brief: as §1

[13] = test system: RARg homodimer (NR concentration 270 nM)
Method in brief: as §1

[14] = test system: RXRa DBDmut IVT, anti-RXR (DBD mutation: RXRa K156A/R161A, NR concentration 90 nM)
Method in brief: as §1

[15] = test system: RXRa homodimer (NR concentration 180 nM)
Method in brief: as §1

[16] = test system: THRa:RXRa (NR concentration 90 nM, RXRa partner concentration 90 nM)
Method in brief: as §1

[17] = test system: THRa homodimer (NR concentration 90 nM)
Method in brief: as §1

[18] = test system: VDR homodimer (NR concentration 270 nM)
Method in brief: as §1

Row | Sequence | PBM binding z-score [1] | PBM binding z-score [2] | PBM binding z-score [3] | PBM binding z-score [4] | PBM binding z-score [5] | PBM binding z-score [6] | PBM binding z-score [7] | PBM binding z-score [8] | PBM binding z-score [9] | PBM binding z-score [10] | PBM binding z-score [11] | PBM binding z-score [12] | PBM binding z-score [13] | PBM binding z-score [14] | PBM binding z-score [15] | PBM binding z-score [16] | PBM binding z-score [17] | PBM binding z-score [18]
1 | TAGCCTAGGTCATGGGCCAGTATCCCACGCGAAC | 1.1 | 3.14 | 0.396 | -0.233 | 1.33 | 1.43 | -0.353 | 2.55 | -0.117 | 3.74 | 2.76 | 4 | 4.2 | -0.01 | 3.19 | 3.18 | 1.65 | 0.301
2 | TAGCCTAGGTCATGGGGCAGTATACCACGCGAAC | 1.45 | 3.74 | 0.479 | 0.305 | 1.67 | 1.78 | -0.439 | 3.21 | -0.03 | 3.79 | 2.71 | 4.3 | 4.2 | 0.354 | 3.61 | 3.23 | 1.44 | 0.585
3 | ACTATTAGTTGAGTCGAGGGCAACCGATAGGTTG | 0.363 | 0.962 | 0.679 | 0.368 | 0.693 | 1.34 | 0.315 | 0.785 | 0.945 | 1.14 | 1.2 | 0.788 | 0.802 | 0.52 | 0.607 | 2.3 | 0.603 | 1.05
4 | GCATATAGGTAATACAAGGGGAAAGTCCGATTGT | 4.01 | 2.14 | 0.831 | 0.956 | 0.379 | -0.118 | 0.0351 | 0.489 | 0.339 | -0.122 | -0.0469 | 0.247 | 0.368 | 0.734 | 0.3 | 1.94 | -0.473 | 0.0263
5 | CCTACTGAGCCAAAAAGGTCATTGATGCCGATAA | 0.522 | 1.14 | -0.507 | 0.266 | 3.04 | 4.49 | 2.44 | 4.93 | 2.61 | 3.86 | 4.22 | 4.3 | 4.1 | 1.49 | 5.03 | 2.86 | 1.05 | 2.73
6 | TCATAGAGGTAAAGGTGAAAGTCGAACGATATGA | 2.03 | 3.05 | 0.77 | 0.323 | 0.369 | 1.15 | -0.365 | 2.03 | 0.137 | 2.19 | 1.69 | 1.9 | 1.52 | 0.528 | 2.39 | 1.67 | -0.473 | -0.362
7 | TCTAGTTGGTCACGGAGGTCAGACACGACGGGTA | 2.48 | 3.14 | 0.816 | 0.0631 | 2.07 | 2.96 | 0.703 | 2.79 | 0.955 | 3.26 | 3.9 | 3.72 | 3.75 | 1 | 3.4 | 2.79 | 1.39 | 1.56
8 | AGAACGAGGGCACGCTGAGTTCATAGCAGAGTAG | 3.84 | 3.89 | 0.826 | -0.0454 | 1.16 | 5.94 | 10.4 | 2.94 | -0.449 | 3.2 | 2.79 | 4.31 | 3.34 | 3.17 | 3.08 | 3.31 | 0.849 | 7.01
9 | TCTCGGAGGACACGAAAGGTCAGAGATCGACATC | 1.64 | 1.91 | 0.484 | 0.156 | 2.63 | 3.95 | 0.205 | 4.31 | 0.638 | 4.4 | 4.63 | 5.05 | 5.73 | 1.17 | 4.6 | 3.87 | 1.53 | 1.12
10 | CCTCGAAGGACAACAGGAGGTCAGAGCTGCCAGA | -0.42 | 0.185 | -0.412 | -0.537 | 1.76 | 1.94 | 0.545 | 2.37 | 0.491 | 3.06 | 3.42 | 3.4 | 3.28 | 0.237 | 1.89 | 2.58 | 0.731 | 0.641
11 | GCTATTAGTTGAAAGGGCAATCGAATGATTCTCG | 0.456 | 1 | -0.234 | 0.628 | 1.15 | 0.658 | 0.0729 | 1.25 | 0.589 | 1.74 | 1.55 | 0.91 | 0.806 | 0.718 | 1.12 | 0.487 | -0.359 | 0.123
12 | CCAGACAGGTGAGAAGGTAAGTCAGCCTCGATTA | 0.908 | 0.37 | -1.11 | -0.901 | 0.826 | 0.0674 | 0.339 | 0.396 | 0.66 | 0.566 | 0.641 | 0.215 | 0.357 | 0.0817 | 0.216 | 0.3 | 0.145 | -0.136
13 | GCTTACGGGTCTAAGGTTATAGCATGAATAGAAT | 0.0529 | 0.754 | 0.306 | 0.266 | 0.501 | 0.939 | 0.427 | 1.66 | 0.142 | 1.02 | 0.97 | 0.869 | 0.598 | 1.27 | 1.46 | 2.16 | 1.21 | 1.04
14 | TAGCCAAGGTCATGGGCCAGTATACCACGCGAAC | 1.56 | 3.66 | 0.971 | 1.48 | 2.86 | 4.24 | 0.572 | 4.73 | 0.369 | 5.36 | 4.04 | 6.18 | 6.1 | 1.93 | 6.11 | 3.89 | 2.68 | 2.65
15 | CCGACTGGGGCAGAAAGGTTTCCATACCATCCGG | 1.64 | 0.908 | -1.84 | -1.79 | -0.677 | -0.755 | -0.948 | -0.82 | -1.09 | 0.352 | 0.129 | -0.218 | 0.0471 | -0.768 | -0.284 | -1.38 | -0.951 | -0.664
16 | GCTATTAGTTGAAAGGGTAACCGAATGATTCTCG | 0.535 | 0.734 | 0.307 | 0.443 | 0.807 | 0.366 | 0.207 | 1.02 | 0.465 | 0.813 | 0.907 | 0.593 | 0.407 | 1.01 | 0.952 | 0.527 | 0.212 | -0.0669
